# Screening results (PubChem BioAssay)
# GCN5L2 inh – GCN5L2 (KAT2A) acetyltransferase inhibition. Q92830. GCN5L2 HAT assay, ThioGlo1 CoA-SH fluorescence. Potency, µM (highest dose often 58.9 µM), for inactives: at the top dose activity change, negative = inhibition, usual class: inhibitors. actives 0.21% (n = 390,000). AID 504327
#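 ThioGlo1-coupled HAT assay: 20nM GCN5L2, 70uM acetyl-CoA, 75uM H3(1-25) peptide, pH 7.5. Fluorescence read at 340/540nm at start and after 20 min at room temperature.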
# PLK1 PBD block – blocks phosphopeptide binding to human PLK1 polo-box domain. Plk1 PBD binding of FITC phosphopeptide, fluorescence polarization. P53350. actives 2.8% (n = 360,000). Potency, µM, inactives show max response, negative = inhibition, actives largely listed as inhibitors. AID 720504; note: series mostly up to about 57 µM; nearly all actives have a fitted effect of over 65% in size
# DT40 TDP1 CPT – DT40-hTDP1 cell growth loss with CPT; Potency, µM (titrated, usually from 46.2 µM), for the others: at the highest dose activity change, negative = growth inhibition, usual class: inhibitors; actives 12% (n = 420,000); chicken DT40 Tdp1-/-;hTDP1 cells + 20 nM CPT, ATP luminescence, 48 h; AID 686979; note: nearly all actives have a fitted effect of over 55% in size
#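 Chicken DT40 Tdp1-/- cells stably complemented with human TDP1 were seeded at 400 cells/well in medium containing 20 nM camptothecin, exposed to pin-transferred compounds, and grown at 37 °C for at least 48 hr. Viability was read as ATP luminescence.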
# VDR inh – blocks the human vitamin D receptor; P11473; VDR-SRC2-3 peptide fluorescence polarization, 2 h; Potency, µM, inactives show max response, negative = inhibition, actives largely listed as inhibitors; actives 0.93% (n = 400,000)
# Target sequence (P11473 whole entry, looked up): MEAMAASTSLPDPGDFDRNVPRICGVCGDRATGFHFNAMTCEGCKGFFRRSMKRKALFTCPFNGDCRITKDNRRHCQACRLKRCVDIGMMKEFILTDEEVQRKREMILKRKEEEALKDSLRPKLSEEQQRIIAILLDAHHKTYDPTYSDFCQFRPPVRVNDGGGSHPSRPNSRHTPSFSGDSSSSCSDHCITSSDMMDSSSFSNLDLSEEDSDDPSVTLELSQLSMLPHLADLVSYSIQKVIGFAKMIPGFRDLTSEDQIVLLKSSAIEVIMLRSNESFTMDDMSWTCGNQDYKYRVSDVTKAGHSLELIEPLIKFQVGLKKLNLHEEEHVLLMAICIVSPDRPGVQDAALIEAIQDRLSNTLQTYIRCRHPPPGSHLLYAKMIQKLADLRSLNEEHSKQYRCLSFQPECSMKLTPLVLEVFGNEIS
#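 Two reagent solutions held at 4 deg C in the dark were dispensed, compounds pinned at 23 nl, and the mixture incubated 2 h at room temperature. Read-out: fluorescence polarization of VDR–SRC2-3 peptide binding.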
# TDP1 block – inhibitors of human tyrosyl-DNA phosphodiesterase TDP1; Q9NUW8; recombinant TDP1, AlphaScreen DNA substrate cleavage; Potency, µM (titrated, usually from 130 µM), without a hit: at the top dose activity change, negative = inhibition, hits mostly inhibitors; actives 0.28% (n = 350,000); AID 485290; note: nearly all actives have a fitted effect of over 40% in size
#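 Steps: enzyme plus compound, 15 min RT; add biotin/phosphotyrosine-FITC oligonucleotide (15 nM final), react 5 min; add donor/acceptor beads (10 ug/ml final), 10 min; read AlphaScreen. Tdp1 at 1 nM final.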
# TDP1 cell noCPT – qHTS for Inhibitors of human tyrosyl-DNA phosphodiesterase 1 (TDP1): qHTS in cells in absence of CPT | DT40 Tdp1-/- hTDP1 cells, no CPT, ATP luminescence, 48 h | Potency, µM (titrated, usually from 46.2 µM), inactives show top-dose activity change, negative = growth inhibition, actives largely listed as inhibitors | actives 15% (n = 420,000) | AID 686978, 2013; note: nearly all actives have a fitted effect of over 55% in size
#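 Growth kinetics read by CellTiter-Glo luminescence after ≥48 hr at 37 °C. Cells: DT40 Tdp1-/- stably carrying human TDP1, 400 per well, compound exposure in the absence of CPT (DMSO vehicle).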
# An asterisk follows results filed as active; ? = inconclusive; nt = no result shown; [ ] = another dose, or the depositor's remark. Most compounds without a hit are left out; they make up all but 18% or so of the library. Calls come from the whole dose curve; as a rule, active = well fitted curve in the direction sought with a large enough effect; inconclusive = small, poorly fitted or top-dose-only effect, or another doubt; inactive = no such curve, though single readings can be large; an effect the other way counts as inactive or inconclusive. % is set by controls: 0 for no effect and ±100 for the full control effect; potency is the fitted concentration of half-maximal effect.
SMILES,GCN5L2 inh,PLK1 PBD block,DT40 TDP1 CPT,VDR inh,TDP1 block,TDP1 cell noCPT
Cc1cc(C)cc(NC(=O)C2CCN(c3nc4ccccc4nc3C(F)(F)F)CC2)c1,-17%,nt,?,7%,-3%,?
Cc1ccccc1-n1c(SCC(=O)NC2CC2)nc2ccccc2c1=O,nt,0%,?,nt,nt,16µM*
CCOc1ccc(NC(=O)c2cc3ccccc3cc2O)cc1,-5%,?,?,-17%,nt,?
O=S(=O)(CCOc1ccccc1)c1nc2ccccc2[nH]1,-3%,-10%,?,-7%,-3%,23µM*
Cc1ccc(-c2nnc(SCC(=O)N/N=C/c3ccc(C)s3)n2-c2ccc(C)cc2)cc1,-1%,-10%,?,-5%,0%,29µM*
COc1ccc2oc(-c3cccc(NC(=O)c4ccc(C#N)cc4F)c3)nc2c1,-2%,nt,nt,-8%,-3%,nt
S=c1[nH]nc(COc2ccccc2)n1/N=C/c1ccc(Cl)c(Cl)c1,2%,17µM*,-17%,2%,nt,-10%
Cc1oc2ncn(CC(C)C)c(=O)c2c1C(=O)NCc1cccc(Cl)c1,2%,nt,16µM*,-1%,-2%,16µM*
Cc1c(Cl)cccc1-n1c(SCC(=O)NCc2ccccc2Cl)nnc1-c1ccncc1,23%,-1%,14µM*,7%,3%,?
Cc1ccc(-c2csc(N3CCC(C(N)=O)CC3)n2)cc1,-4%,nt,nt,-4%,4%,nt
CC(=O)N1CCc2cc(S(=O)(=O)NCC(=O)NCc3ccc(F)cc3)ccc21,-4%,-20%,3%,-17%,1%,-20%
CN1CCN(C(=O)c2ccc(-c3ccc(F)c(F)c3)c3ccoc23)CC1,nt,-2%,16µM*,nt,nt,16µM*
CCOC(=O)c1cc2c(ccn2C)n1CC(=O)N(Cc1ccccc1)c1ccc(F)cc1,-12%,-8%,-27%,10%,3%,-2%
CCOC(=O)C1CCN(C(=O)c2ccc3nc(-c4ccc(OC)cc4)c(-c4ccc(OC)cc4)nc3c2)CC1,-16%,-6%,?,13%,0%,?
CC1=CC(C)(C)N(C(=O)CNC2CCCC2)c2cc(C)ccc21,-1%,3%,?,-20%,10%,26µM*
CC1CN(CC(O)COc2ccc(C#N)cc2)CCN1CC(O)COc1ccc(C#N)cc1 (stereo unspecified),-1%,4%,21µM*,-10%,9%,23µM*
NC(Cc1ccc(Cl)cc1)c1csc(Nc2ccc(S(N)(=O)=O)cc2)n1 (stereo unspecified),nt,3%,15µM*,nt,nt,9.2µM*
COc1ccc(C(O)c2ncc(-c3cccc4ccccc34)[nH]2)cc1F (stereo unspecified),nt,3%,?,nt,nt,?
Cc1ccc(-c2nc(-c3cc4cccc(OCc5cccc(C)c5)c4oc3=O)no2)cc1,-8%,nt,?,-13%,6%,9.2µM*
COc1cc2c(cc1OC)-c1cc(OCCN3CCOCC3)nc(=O)n1CC2,?,5%,23µM*,-8%,2%,?
Cc1c(F)cccc1NS(=O)(=O)c1ccc2c(c1)c(=O)n(C)c(=O)n2C,-6%,-1%,?,7%,6%,15µM*
CC(=O)Nc1ccc(-c2csc(-c3cccnc3)n2)cc1,-4%,-26%,?,1%,4%,?
Cc1cccc(C)c1OCC(=O)Nc1cccc(-c2nnc(-c3ccccc3)o2)c1,-7%,-2%,18µM*,0%,3%,16µM*
